# Results filed as inconclusive are left out. A call without a number means that no potency is given here. Values without a mark were called inactive. Calls of active or inactive are those of the source. Unless noted, calls come from the whole dose curve; as a rule, active = well fitted curve in the direction sought with a large enough effect in the repeat runs; inconclusive = weak or mixed curves; inactive = no such curve, though single readings can be large; an effect the other way counts as inactive or inconclusive.
# Legend:
# [1] = qHTS assay to identify small molecule agonists of the peroxisome proliferator-activated receptor delta (PPARd) signaling pathway - cell viability counter screen (AID 743211); note: nearly all actives have a fitted effect of over 55% in size; note: potency is the fitted concentration of half-maximal effect
# How it was run: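 Tox21 library compounds, delivered in DMSO, were incubated 17 h with PPARd-bla HEK293H cells; cytotoxicity was taken from CellTiter-Glo luminescence read 30 min after reagent addition.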
# [2] = target: Peroxisome proliferator-activated receptor delta (Homo sapiens) (UniProt Q03181); assay: qHTS assay to identify small molecule agonists of the peroxisome proliferator-activated receptor delta (PPARd) signaling pathway (AID 743212; calls by dose curve)
# How it was run: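 HEK293H UAS-bla reporter cells, human PPARd system; compounds delivered in DMSO after 5 h plating, then at 37 C. Beta-lactamase FRET read, 2 h RT substrate step.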
# [3] = qHTS assay to identify small molecule antagonists of the peroxisome proliferator-activated receptor delta (PPARd) signaling pathway - cell viability counter screen (AID 743213); note: nearly all actives have a fitted effect of over 50% in size
# How it was run: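 HEK293H cells with the PPARd UAS-bla reporter, co-treated 17 h at 37 C with compounds and L165041 (300 nM final), were lysed with CellTiter-Glo. Luminescence indicated viable cell content.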
# [4] = target: Peroxisome proliferator-activated receptor delta (Homo sapiens) (UniProt Q03181); assay: qHTS assay to identify small molecule antagonists of the peroxisome proliferator-activated receptor delta (PPARd) signaling pathway (AID 743215; active = well fitted inhibition curve with a large enough effect in the signal ratio in the repeat runs, not every such curve was filed as active; the % refers to the signal ratio;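 note: cells stimulated with agonist L165041 at 300 nM final during compound exposure; series mostly up to about 62 µM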)
# How it was run: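 Inhibition of L165041-driven (300 nM final) PPARd signaling is scored in HEK293H UAS-bla cells. Exposure lasts 17 h at 37 C; beta-lactamase activity is then read by FRET substrate fluorescence after 2 h at room temperature.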
# [5] = qHTS assay to identify small molecule agonists of the farnesoid-X-receptor (FXR) signaling pathway - cell viability counter screen (AID 743218); note: nearly all actives have a fitted effect of over 45% in size
# How it was run: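 Cytotoxicity counter-screen run in parallel, same wells: FXR-UAS-bla HEK 293T cells dosed 16 h at 37 C, viability read by CellTiter-Glo luminescence after 30 min at room temperature.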
# [6] = target: Bile acid receptor (Homo sapiens) (UniProt Q96RI1); assay: qHTS assay to identify small molecule agonists of the farnesoid-X-receptor (FXR) signaling pathway (AID 743220; active = well fitted activation curve with a large enough effect in the signal ratio in the repeat runs, not every such curve was filed as active; the % refers to the signal ratio)
# How it was run: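 Beta-lactamase reporter under UAS control in GeneBLAzer FXR HEK 293T cells (5000/well) measured with LiveBLAzer FRET substrate after 2 h at room temperature. Compound exposure lasted 16 h at 37C.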
# [7] = qHTS assay to identify small molecule antagonists of the farnesoid-X-receptor (FXR) signaling pathway - cell viability counter screen (AID 743221; active = well fitted cell-killing curve with a large enough effect in the repeat runs, not every such curve was filed as active; note: nearly all actives have a fitted effect of over 50% in size)
# How it was run: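 Cytotoxicity is taken from ATP luminescence (CellTiter-Glo, 30 min, room temperature) in FXR-bla HEK 293T cells previously incubated 16 h at 37 C with compound and chenodeoxycholic acid at 50 uM final.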
# [8] = target: Vitamin D3 receptor (Homo sapiens) (UniProt P11473); assay: qHTS assay to identify small molecule agonists of the vitamin D receptor (VDR) signaling pathway (AID 743222; calls by dose curve)
# How it was run: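 Quantitative HTS agonist-mode screen: compounds in DMSO were pin-transferred onto VDR-bla cells and incubated 16 h at 37C, 5% CO2. Reporter activity was detected with LiveBLAzer B/G FRET substrate after 2 h at room temperature.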
# [9] = target: Vitamin D3 receptor (Homo sapiens) (UniProt P11473); assay: qHTS assay to identify small molecule antagonists of the vitamin D receptor (VDR) signaling pathway (AID 743223; active = well fitted inhibition curve with a large enough effect in the signal ratio in the repeat runs, not every such curve was filed as active; the % refers to the signal ratio)
# How it was run: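 Quantitative HTS in VDR-bla reporter cells stimulated with 1alpha,25-dihydroxyvitamin D3, 3 nM final. Compound exposure 16 h, 37C, 5% CO2. Read-out: beta-lactamase FRET substrate fluorescence, 2 h RT.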
# [10] = target: Bile acid receptor (Homo sapiens) (UniProt Q96RI1); assay: qHTS assay to identify small molecule antagonists of the farnesoid-X-receptor (FXR) signaling pathway (AID 743217; active = well fitted inhibition curve with a large enough effect in the signal ratio in the repeat runs, not every such curve was filed as active; the % refers to the signal ratio)
# How it was run: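 Antagonist mode against 50 uM (final) chenodeoxycholic acid stimulation in FXR-bla HEK 293T cells, 16 h at 37 °C. Inhibition detected as reduced beta-lactamase activity via LiveBLAzer B/G FRET fluorescence after 2 h at room temperature.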
# Sequence of Vitamin D3 receptor (Homo sapiens) (P11473 whole entry, looked up): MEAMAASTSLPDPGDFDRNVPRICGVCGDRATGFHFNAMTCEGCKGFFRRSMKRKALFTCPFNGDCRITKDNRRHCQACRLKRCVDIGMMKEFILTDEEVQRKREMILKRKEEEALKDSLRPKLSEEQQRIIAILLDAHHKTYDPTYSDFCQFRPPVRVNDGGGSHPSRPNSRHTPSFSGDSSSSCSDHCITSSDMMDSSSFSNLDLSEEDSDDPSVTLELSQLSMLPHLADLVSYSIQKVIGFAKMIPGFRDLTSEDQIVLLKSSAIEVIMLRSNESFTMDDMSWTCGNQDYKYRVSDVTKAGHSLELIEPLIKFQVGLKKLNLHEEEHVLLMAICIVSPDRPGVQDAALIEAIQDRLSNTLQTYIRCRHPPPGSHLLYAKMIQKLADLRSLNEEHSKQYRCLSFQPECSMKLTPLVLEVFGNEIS
# Sequence of Bile acid receptor (Homo sapiens) (Q96RI1 whole entry, looked up): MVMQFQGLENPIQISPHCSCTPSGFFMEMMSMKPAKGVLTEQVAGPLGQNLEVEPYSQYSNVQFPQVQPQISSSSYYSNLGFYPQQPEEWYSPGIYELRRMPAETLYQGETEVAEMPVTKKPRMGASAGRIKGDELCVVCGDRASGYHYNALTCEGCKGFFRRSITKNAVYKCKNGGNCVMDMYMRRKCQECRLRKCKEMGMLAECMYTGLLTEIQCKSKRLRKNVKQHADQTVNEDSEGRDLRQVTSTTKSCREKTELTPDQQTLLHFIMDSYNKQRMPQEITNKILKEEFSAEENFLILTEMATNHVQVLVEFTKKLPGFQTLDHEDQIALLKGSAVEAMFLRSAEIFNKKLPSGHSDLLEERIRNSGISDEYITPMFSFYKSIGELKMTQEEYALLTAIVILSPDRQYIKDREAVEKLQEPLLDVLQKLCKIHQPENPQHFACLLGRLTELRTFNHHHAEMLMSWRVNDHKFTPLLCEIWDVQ
# Sequence of Peroxisome proliferator-activated receptor delta (Homo sapiens) (Q03181 whole entry, looked up): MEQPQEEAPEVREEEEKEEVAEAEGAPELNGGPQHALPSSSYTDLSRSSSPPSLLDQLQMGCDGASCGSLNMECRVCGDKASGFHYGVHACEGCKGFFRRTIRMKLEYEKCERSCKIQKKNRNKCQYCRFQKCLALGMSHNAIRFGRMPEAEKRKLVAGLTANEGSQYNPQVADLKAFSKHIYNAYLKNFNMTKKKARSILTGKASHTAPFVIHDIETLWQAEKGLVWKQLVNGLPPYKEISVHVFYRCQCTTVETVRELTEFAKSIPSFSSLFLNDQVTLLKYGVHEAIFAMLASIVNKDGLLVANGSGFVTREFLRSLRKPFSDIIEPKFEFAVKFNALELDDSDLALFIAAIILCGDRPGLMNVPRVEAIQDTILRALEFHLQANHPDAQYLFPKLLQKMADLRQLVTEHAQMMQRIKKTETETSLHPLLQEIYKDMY
Compound,Potency [1],Potency [2],Potency [3],Potency [4],Potency [5],Potency [6],Potency [7],Potency [8],outcome [9],Potency [10]
C/C=C/C=C/CO,inactive,inactive,inactive,inactive,inactive,inactive,inactive,inactive,inactive,
C=C(C)C(=O)OCCOCC,inactive,inactive,inactive,inactive,inactive,,inactive,,,
CC1OC(=O)C(C)OC1=O (configuration not stated),inactive,inactive,inactive,inactive,inactive,inactive,inactive,inactive,inactive,
COc1cc(Cl)ccc1Oc1ccc(Cl)cc1Cl,47.6 µM (active),inactive,inactive,inactive,inactive,inactive,inactive,,inactive,
COc1cc(Cl)c(OC)cc1N,inactive,inactive,inactive,inactive,inactive,inactive,inactive,inactive,,inactive
CCCCC1=NC2(CCCC2)C(=O)N1Cc1ccc(-c2ccccc2-c2nn[nH]n2)cc1,inactive,inactive,inactive,inactive,inactive,inactive,inactive,inactive,,
CC(C)CC(=O)C1C(=O)c2ccccc2C1=O,inactive,inactive,inactive,inactive,inactive,inactive,inactive,,,
C=CC(=O)OCCOCCOC(=O)C=C,49.2 µM (active),,,,,,,,,
O=C(CS)Nc1ccccc1,inactive,inactive,inactive,inactive,inactive,inactive,inactive,inactive,inactive,inactive
CC(C)Nc1ccc(NC(C)C)c2c1C(=O)c1ccccc1C2=O,inactive,inactive,inactive,inactive,,inactive,,,inactive,inactive
NCCCN1CCOCC1,inactive,inactive,inactive,inactive,inactive,inactive,inactive,,inactive,inactive
O=C(O)c1ccccc1Cl,inactive,inactive,inactive,inactive,,inactive,inactive,inactive,inactive,inactive
C=C(C)C(=O)OCCO,inactive,inactive,inactive,inactive,inactive,inactive,inactive,inactive,inactive,inactive
O=C1[C@H]2CCCC[C@H]2C(=O)N1CCCCN1CCN(c2nsc3ccccc23)CC1,inactive,inactive,inactive,inactive,inactive,inactive,inactive,,,
C=CCOc1ccccc1OCC(O)CNC(C)C (configuration not stated),inactive,inactive,inactive,inactive,inactive,inactive,inactive,inactive,,
O=[N+]([O-])c1ccc(NCCO)c(OCCO)c1,inactive,inactive,inactive,inactive,inactive,inactive,inactive,inactive,inactive,inactive
C=C1[C@H]2CC[C@@H]3[C@H]2C(C)(C)CCC[C@]13C,inactive,inactive,inactive,inactive,inactive,inactive,inactive,,,
O=S(c1cc(Cl)cc(Cl)c1O)c1cc(Cl)cc(Cl)c1O,23.7 µM (active),,,,,,,,,
CCOC(=O)C(F)(F)F,inactive,inactive,inactive,inactive,inactive,inactive,inactive,inactive,inactive,inactive
CCCn1cnc2c1c(=O)n(CCCCC(C)=O)c(=O)n2C,inactive,inactive,inactive,inactive,inactive,inactive,inactive,,inactive,
OC[C@H]1O[C@@H](OCCc2ccc(O)cc2)[C@H](O)[C@@H](O)[C@@H]1O,inactive,inactive,inactive,inactive,inactive,inactive,inactive,,,inactive
Nc1cccc([N+](=O)[O-])c1,inactive,inactive,inactive,inactive,inactive,inactive,inactive,,,inactive
Cc1ccc(N=Nc2c(O)c(C(=O)O)cc3ccccc23)c(S(=O)(=O)O)c1,inactive,inactive,inactive,inactive,inactive,,inactive,,,
O=CC1CC=CCC1 (configuration not stated),inactive,inactive,inactive,inactive,inactive,inactive,inactive,inactive,,
COCC(C)OC(C)=O (configuration not stated),inactive,inactive,inactive,inactive,inactive,inactive,inactive,inactive,inactive,

# Source: PubChem BioAssay (Tox21)
